Shown are actives, neighbours in structure and some others; about 0.92% of the full set was active somewhere.
RPL19A TOR yeast – modulators of TOR pathway RPL19A-GFP in S. cerevisiae. S. cerevisiae RPL19A-GFP strain, flow cytometry, 3 h; hits give low values. percent response vs DMSO, % at 10 µM. 330,000 tested, 0.3% active. AID 2025;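 active = percent response vs DMSO below 50%; inconclusive = fewer than 70 events counted for the yeast strain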;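 also: median channel GFP fluorescence of the barcoded RPL19A-GFP strain; ratio of sample median GFP to plate DMSO average so 100% = DMSO; lower means less RPL19A-GFP as with rapamycin TOR inhibition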
AGP1 TOR yeast – modulators of TOR pathway AGP1-GFP in S. cerevisiae. GFP response vs DMSO, % at 10 µM. AID 2066. S. cerevisiae AGP1-GFP multiplex flow cytometry, 3 h; GFP as percent of DMSO wells. 320,000 tested, 0.02% active;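 active = GFP response relative to DMSO above a set limit, near screen average plus 3 SD, cut at about 150% in these data; inconclusive = fewer than 70 cells counted for the yeast strain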;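 also: median GFP channel fluorescence of the gated AGP1 strain per well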
MEP2 TOR yeast – modulators of TOR pathway MEP2-GFP in S. cerevisiae; S. cerevisiae MEP2-GFP strain, flow cytometry GFP, 3 h; 100% = DMSO control level; GFP response vs DMSO, % at 10 µM; 330,000 tested, 0.51% active;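 active = GFP response versus DMSO above a set limit, roughly screen mean plus 3 SD, cut at about 180% in these data; inconclusive = fewer than 70 cells counted for a yeast strain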;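 also: median GFP fluorescence of the barcode-gated MEP2-GFP cells per well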
CIT2 TOR yeast – modulators of TOR pathway CIT2-GFP in S. cerevisiae; S. cerevisiae CIT2-GFP strain, flow cytometry, 3 h; 100 means same as DMSO wells; GFP response vs DMSO, % at 10 µM; 320,000 tested, 0.065% active; AID 2029;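 active = GFP response relative to DMSO above a set limit, near the screen mean plus 3 SD, cut at about 150% in these data; inconclusive = Fewer than 70 cells measured for a yeast strain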;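 also: ratio of well median GFP fluorescence to mean of DMSO wells on the plate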
LAP4 TOR yeast – modulators of TOR pathway LAP4-GFP in S. cerevisiae. GFP response vs DMSO, % at 10 µM. S. cerevisiae LAP4-GFP multiplex, flow cytometry GFP, 3 h; median GFP as percent of DMSO wells. 320,000 tested, 0.34% active;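 active = GFP response vs DMSO above a set limit, about the screen mean plus 3 SD, cut at about 150% in these data; inconclusive = under 70 cell events counted for the yeast strain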
Starred values were filed as active, the others as inactive; [ ] = dose if it differs, or a comment.

What do the screens show for `O=C(CSc1nnc(C2COc3ccccc3O2)o1)N1CCCC1` (stereo unspecified)?
RPL19A TOR yeast: 73.7; AGP1 TOR yeast: 157.8*; MEP2 TOR yeast: 445.2*; CIT2 TOR yeast: 146.5; LAP4 TOR yeast: 172.5*

Results for O=C(O)c1ccc(/C=C(\c2nc3ccccc3[nH]2)c2nc3ccccc3s2)cc1 ?
RPL19A TOR yeast: 77.4; AGP1 TOR yeast: 28.4; MEP2 TOR yeast: 223.5*[may fluoresce violet]; CIT2 TOR yeast: inconclusive; LAP4 TOR yeast: 107.5

Results for Clc1ccc(SCc2cc(-c3ccccc3)on2)cc1 ?
RPL19A TOR yeast: 52.8; AGP1 TOR yeast: inconclusive; MEP2 TOR yeast: 217.9*[may fluoresce violet]; CIT2 TOR yeast: inconclusive; LAP4 TOR yeast: 82.9

How did CC(=O)N/N=C/c1cc(C(C)C)cc(/C=N/NC(C)=O)c1O do in these assays?
RPL19A TOR yeast: 113.3; AGP1 TOR yeast: 49.1; MEP2 TOR yeast: 195.0*[may fluoresce violet]; CIT2 TOR yeast: inconclusive; LAP4 TOR yeast: 181.1*[may fluoresce violet]

What do the screens show for `CCOCCN1CCN(C2c3ccccc3CSc3ccccc32)CC1` (stereo unspecified)?
RPL19A TOR yeast: 64.2; AGP1 TOR yeast: inconclusive; MEP2 TOR yeast: 257.0*[may fluoresce violet]; CIT2 TOR yeast: inconclusive; LAP4 TOR yeast: 105.0

Results for COc1ccccc1N1CCN(C2CCCN(Cc3cc(F)cc(F)c3)C2)CC1 (stereo unspecified) ?
RPL19A TOR yeast: 94.0; AGP1 TOR yeast: 154.0*; MEP2 TOR yeast: 92.2; CIT2 TOR yeast: 92.1; LAP4 TOR yeast: 87.8

How did Cc1cccc(NC(=O)CN2C(=O)N/C(=C\c3ccc(-c4cccc(C(=O)O)c4)o3)C2=O)c1 do in these assays?
RPL19A TOR yeast: 42.8*[may fluoresce violet]; AGP1 TOR yeast: inconclusive; MEP2 TOR yeast: 215.3*[may fluoresce violet]; CIT2 TOR yeast: inconclusive; LAP4 TOR yeast: 83.7

How did CCN1C(=O)[C@H]2[C@@H](c3ccc(-c4ccccc4)cc3)N3CCCC[C@@]3(C(=O)OC)[C@H]2C1=O do in these assays?
RPL19A TOR yeast: 95.9; AGP1 TOR yeast: 94.5; MEP2 TOR yeast: 98.0; CIT2 TOR yeast: 92.5; LAP4 TOR yeast: 97.6

How did S=C(NCc1ccccc1)Nc1ccncc1 do in these assays?
RPL19A TOR yeast: 106.5; AGP1 TOR yeast: 93.9; MEP2 TOR yeast: 98.6; CIT2 TOR yeast: 97.2; LAP4 TOR yeast: 78.2

What do the screens show for `COc1ccc(C2(CNC(=O)c3ccccc3)CCCC2)cc1OC`?
RPL19A TOR yeast: 36.7*[may fluoresce violet]; AGP1 TOR yeast: inconclusive; MEP2 TOR yeast: 613.9*[may fluoresce violet]; CIT2 TOR yeast: inconclusive; LAP4 TOR yeast: 85.7

How did Oc1c(Br)cc(Br)cc1C=NCc1ccc(F)cc1 do in these assays?
RPL19A TOR yeast: 100.5; AGP1 TOR yeast: 92.9; MEP2 TOR yeast: 100.9; CIT2 TOR yeast: 98.5; LAP4 TOR yeast: 139.1

How did CC(C)(C)c1cc(NCc2ccccn2)n2ncc(-c3ccc(Cl)cc3)c2n1 do in these assays?
RPL19A TOR yeast: 97.8; AGP1 TOR yeast: 100.4; MEP2 TOR yeast: 103.0; CIT2 TOR yeast: 81.1; LAP4 TOR yeast: 110.4

Results for CCCCCC(=O)Nc1cc(S(=O)(=O)N2CCOCC2)ccc1Oc1ccc(OCC)cc1 ?
RPL19A TOR yeast: 98.8; AGP1 TOR yeast: 102.7; MEP2 TOR yeast: 110.4; CIT2 TOR yeast: 100.4; LAP4 TOR yeast: 104.5

What do the screens show for `O=S1(=O)N=C2CCCCCN2C(c2ccc(F)cc2)N1` (stereo unspecified)?
RPL19A TOR yeast: 17.2*[may fluoresce violet]; AGP1 TOR yeast: inconclusive; MEP2 TOR yeast: 191.9*[may fluoresce violet]; CIT2 TOR yeast: inconclusive; LAP4 TOR yeast: 104.8

Results for Cc1cccc(NC(=O)COC(=O)[C@@H]2CCCN2C(=O)c2cccs2)c1 ?
RPL19A TOR yeast: 100.5; AGP1 TOR yeast: 100.3; MEP2 TOR yeast: 101.2; CIT2 TOR yeast: 100.0; LAP4 TOR yeast: 94.3

How did O=C(CSc1ccccn1)N/N=C/c1cc([N+](=O)[O-])ccc1O do in these assays?
RPL19A TOR yeast: 45.3*[may fluoresce violet]; AGP1 TOR yeast: inconclusive; MEP2 TOR yeast: 276.6*[may fluoresce violet]; CIT2 TOR yeast: inconclusive; LAP4 TOR yeast: 79.2

What do the screens show for `O=C(Cc1ccccc1)NN1C(=O)C2C3C=CC(C3)C2C1=O` (stereo unspecified)?
RPL19A TOR yeast: 60.3; MEP2 TOR yeast: 231.6*[may fluoresce violet]; CIT2 TOR yeast: inconclusive; LAP4 TOR yeast: 109.6

What do the screens show for `Cc1ccc(S(=O)(=O)Nc2nc(C)c(C(=O)NNS(=O)(=O)c3cc(C)ccc3C)s2)cc1`?
RPL19A TOR yeast: 50.7; AGP1 TOR yeast: inconclusive; MEP2 TOR yeast: 241.3*[may fluoresce violet]; CIT2 TOR yeast: inconclusive; LAP4 TOR yeast: 65.6

How did COc1ccccc1NC(=O)CC1C(=O)NCCN1C(=O)Nc1ccc(Cl)c(Cl)c1 (stereo unspecified) do in these assays?
RPL19A TOR yeast: 67.5; AGP1 TOR yeast: 21.7; MEP2 TOR yeast: 470.1*[may fluoresce violet]; CIT2 TOR yeast: inconclusive; LAP4 TOR yeast: 86.6

Results for CCc1ccc(C2=NN(C(C)=O)C(c3ccco3)C2)cc1 (stereo unspecified) ?
RPL19A TOR yeast: 42.5*[may fluoresce violet]; AGP1 TOR yeast: inconclusive; MEP2 TOR yeast: 78.9; CIT2 TOR yeast: inconclusive; LAP4 TOR yeast: 155.8*[may fluoresce violet]

How did Cc1ccc(C)c(-n2c(Cc3cc(=O)[nH]c(=O)[nH]3)nnc2SCC(=O)NCc2ccco2)c1 do in these assays?
RPL19A TOR yeast: 95.7; AGP1 TOR yeast: 90.2; MEP2 TOR yeast: 97.1; CIT2 TOR yeast: 104.1; LAP4 TOR yeast: 97.4

How did Cc1c(CCC(=O)NCCCCCC(=O)O)c(=O)oc2cc3occ(-c4ccccc4)c3cc12 do in these assays?
RPL19A TOR yeast: 105.2; AGP1 TOR yeast: 94.2; MEP2 TOR yeast: 126.4; CIT2 TOR yeast: 102.0; LAP4 TOR yeast: 104.5

What do the screens show for `COc1ccccc1OCCn1c(SCC(=O)O)nc2ccccc21`?
RPL19A TOR yeast: 104.3; AGP1 TOR yeast: 102.9; MEP2 TOR yeast: 98.6; CIT2 TOR yeast: 106.5; LAP4 TOR yeast: 95.6

How did Cc1noc2ncnc(Sc3ccc(Cl)cc3)c12 do in these assays?
RPL19A TOR yeast: 87.2; AGP1 TOR yeast: 98.7; MEP2 TOR yeast: 94.6; CIT2 TOR yeast: 98.0; LAP4 TOR yeast: 165.9*

Results for CCn1cc(C(=O)N[C@H](C(=O)NC(C)(C)CO)C(C)C)c(=O)c2cc3c(cc21)OCO3 ?
RPL19A TOR yeast: 106.4; AGP1 TOR yeast: 102.1; MEP2 TOR yeast: 106.3; CIT2 TOR yeast: 109.3; LAP4 TOR yeast: 91.3

Results for N=c1c(C(=O)NC2CCCCC2)cc2c(=O)n3ccccc3nc2n1Cc1ccccc1 ?
RPL19A TOR yeast: 96.7; AGP1 TOR yeast: 88.8; MEP2 TOR yeast: 98.2; CIT2 TOR yeast: 97.0; LAP4 TOR yeast: 97.0

What do the screens show for `O=c1n(Cc2ccc(F)cc2)nc2n1-c1ccccc1SC2`?
RPL19A TOR yeast: 41.6*[may fluoresce violet]; AGP1 TOR yeast: inconclusive; MEP2 TOR yeast: 198.6*[may fluoresce violet]; CIT2 TOR yeast: inconclusive; LAP4 TOR yeast: 79.3

What do the screens show for `Cc1ccc(C)c(NC(=S)NCCN(C2CCCCC2)C2CCCC2)c1`?
RPL19A TOR yeast: 93.2; AGP1 TOR yeast: 96.1; MEP2 TOR yeast: 97.1; CIT2 TOR yeast: 90.6; LAP4 TOR yeast: 106.6

Results for CC(C)OCCCn1c(=N)c(C(N)=S)cc2c(=O)n3ccccc3nc21 ?
RPL19A TOR yeast: 48.3*[may fluoresce violet]; AGP1 TOR yeast: 35.1; MEP2 TOR yeast: 632.9*[may fluoresce violet]; CIT2 TOR yeast: inconclusive; LAP4 TOR yeast: 90.8

Compound activity from PubChem.
